The campaign covered roughly 2,200 compounds. About 1,300 (59%) were called active. The rule behind the calls is not given here. So high a share suggests a set chosen from earlier hits. A selection follows. Results with a measured potency or affinity are listed apart.
test: human monocytic cell viability reduction – S. typhimurium screen hits, cytotoxicity control for Salmonella PhoP regulon inhibitors, dose response (AID 2253); conditions: THP-1 viability, CellTiter-Glo luminescence, 72 h; series mostly up to 50 µM

SMILES | outcome
O=C1c2ccccc2C(=O)N1Cc1nc(-c2ccccn2)no1 | inactive
O=C1c2ccccc2C(=O)N1CCCc1nc(-c2ccccn2)no1 | inactive
CCOc1cc(CNn2cnnc2)ccc1OCC(=O)NC1CCCCC1 | inactive
O=C(COC(=O)/C=C/c1ccco1)Nc1cccc([N+](=O)[O-])c1 | inactive
Cc1ccccc1OCC(=O)N/N=C/c1ccco1 | inactive
CCOC(=O)/C=C1\SCC(=O)N1CC(=O)NC1CCCCC1 | inactive
Cc1cc(C)c(NC(=O)COc2ccccc2C(=O)Nc2ccc3c(c2)oc2ccccc23)c(C)c1 | inactive
CCn1c(Cc2ccccc2)nnc1SCC(=O)Nc1ccc(S(N)(=O)=O)cc1 | inactive
N/C(=N\OC(=O)COc1ccc(Cl)cc1)c1cccnc1 | inactive
c1ccc(CCNc2nc3ccccc3s2)cc1 | inactive
COc1ccc(/C=C/C(=O)NCCc2nc3ccccc3[nH]2)cc1 | inactive
Cc1ccc(C(=O)Oc2ccc(C(=O)COC(=O)c3cnccn3)cc2)cc1 | inactive
Nc1nnc(SCc2ccc(F)cc2Cl)s1 | inactive
O=C(CSc1nnc(-c2cccnc2)o1)OC1CCCCC1 | inactive
C/C(=N/NC(=O)Cc1cccn1C)c1ccccc1 | inactive
Cc1oc(CC(C)C)c(CN)c1C(=O)O | inactive
Cn1c(-c2ccc(N)cc2)nc2ccccc21 | inactive
CCOc1ccccc1Nc1nc2ccccc2n2cnnc12 | inactive
CCCn1c(N)nc2ccccc21 | inactive
CCCNC(=O)CN(C1CCCCC1)S(C)(=O)=O | inactive
O=C(CSc1n[nH]c(=O)[nH]c1=O)N/N=C/c1ccccc1 | inactive
COc1cc([N+](=O)[O-])ccc1NC(=O)CN(C)C | inactive
CC1CCc2cc(F)cc3c(=O)c(C(=O)O)cn1c23 (stereo not given) | inactive
CCN1C(=O)N/C(=C/c2ccc(Sc3ccc(C)cc3)o2)C1=O | inactive

SMILES | outcome
O=C(Nc1cccnc1)c1cc(F)cc(F)c1 | inactive
COc1nsnc1NS(=O)(=O)c1ccc(NC(=S)NC(=O)c2cccnc2)cc1 | inactive
COc1nccnc1NS(=O)(=O)c1ccc(NC(=S)NC(=O)c2cccnc2)cc1 | inactive
Cc1cccc(C(=O)NC(=S)Nc2ccc(N3CCOCC3)cc2)c1 | inactive
COC(=O)Cc1ccc(NC(=S)N2CCN(c3ccc(F)cc3)CC2)cc1 | inactive
O=C(Nc1ccccc1)Oc1ccc[nH]c1=O | inactive
CCCOc1ccc(C(=O)N2CCCC2C(=O)O)cc1 (stereo not given) | inactive
O=C(Nc1ccccn1)NC1CCCCC1 | inactive
CC(C)Nc1cc(C(F)(F)F)nc(-c2ccccn2)n1 | inactive
O=C(Nc1ccsc1C(=O)NC1CCCCC1)c1ccccc1 | inactive
COc1ccccc1NCCC(=O)OCC(=O)NC1CCCCCC1 | inactive
O=S(=O)(c1ccc(NC(=S)Nc2ccc3c(c2)OCO3)cc1)N1CCOCC1 | inactive
C/C(=N\NC(=O)c1ccccc1)c1ccc2c(c1)OCO2 | inactive
COc1ccc(-c2cc(C(=O)Nc3ccc(S(=O)(=O)Nc4ncccn4)cc3)c3ccccc3n2)cc1 | inactive
O=C(Nc1nccs1)c1cc(-c2ccco2)nc2ccccc12 | inactive
N#CCCN(C(=O)CN1C(=O)NC2(CCCC2)C1=O)c1ccccc1F | inactive
O=C(CSc1nnc(Cc2ccccc2)o1)NCCc1ccccc1 | inactive
c1ccc(CSc2nnc(-c3ccncc3)o2)cc1 | inactive
O=C(NCCc1ccccc1)c1ccc2nc(-c3ccco3)c(-c3ccco3)nc2c1 | inactive
CCn1cc(C(=O)O)c(=O)c2cc(F)c(N3CCN(C(=S)NC(=O)c4cccc(F)c4)CC3)cc21 | inactive
Cc1ccc(C(=O)c2ccccc2C(=O)O)c(O)c1 | inactive
Cc1cc(C)cc(-n2c(C)cc(C=C(C#N)C#N)c2C)c1 | inactive
CCN(c1ccc(OCC(=O)OCC(=O)Nc2ccc(F)c(F)c2F)cc1)S(=O)(=O)c1ccccc1 | inactive
NC1CCN(c2nc3c(cc2F)c(=O)c(C(=O)O)cn3-c2ccc(F)cc2F)C1 (stereo not given) | inactive

SMILES | outcome
CCOC(=O)C1=C(C)NC(=S)NC1c1ccc(OC(=O)c2ccco2)cc1 (stereo not given) | inactive
CCNC(=O)NC1(C(=O)Nc2ccc3c(c2)OCCO3)CCCCC1 | inactive
O=C(Nc1nc2ccc(SC(F)F)cc2s1)c1ccc2c(c1)S(=O)(=O)c1ccccc1C2=O | inactive
Cc1nn(C)c(C)c1S(=O)(=O)N1CCC(C(=O)NC2CCCCC2)CC1 | inactive
Cc1cccc(N2CCN(CC(=O)Nc3nccs3)CC2)c1C | inactive
O=c1cc(Cc2ccccc2)[nH]c(=S)[nH]1 | inactive
CC1CCc2c(N3CCC(O)CC3)c(F)cc3c(=O)c(C(=O)O)cn1c23 (stereo not given) | inactive
CC1(C)CC(=O)C=C(Nc2ccc(Br)cn2)C1 | inactive
Cc1nn(CCOc2ccccc2)c(=O)n1-c1ccc(F)cc1 | inactive
CCCn1c(/N=C/c2ccc3c(c2)OCO3)nc2ccccc21 | inactive
CCCn1c(NCCO)nc2ccccc21 | inactive
CC(Cl)C(=O)NNc1cccc(Cl)n1 (stereo not given) | inactive
S=c1nc(C2CCCCC2)[nH][nH]1 | inactive
Cc1cc(C)n2c(SCC(=O)NCc3ccco3)nnc2n1 | inactive
COc1ccc(C(=O)C(CO)Oc2ccccc2OC)cc1OC (stereo not given) | inactive
CCS(=O)(=O)Nc1cc(C(=O)OC)ccc1C(=O)OC | inactive
CCCCOC(=O)CSc1nc2c(c(=O)[nH]c(=O)n2C)n1C/C=C(\C)Cl | inactive
Cc1ccc(NC(=O)c2ccccc2)s1 | inactive
Brc1cccc(CNCc2cccs2)c1 | inactive
Cc1cc(C(=O)NCc2cccs2)cs1 | inactive
CCN(CC)Cc1c[nH]c2c(C(=O)OC)cccc12 | inactive
COCCn1c(-c2ccccc2F)n[nH]c1=S | inactive
O=C(CCN1CCCCC1)NCC1OCCc2ccccc21 (stereo not given) | inactive
CN1CCCC(OC(=O)c2ccc3c(c2)OCCO3)C1 (stereo not given) | inactive

SMILES | outcome
O=C(CCNS(=O)(=O)c1cccc2nsnc12)Nc1ccc2c(c1)OCCO2 | inactive
S=c1[nH]nc(Cc2cccc3ccccc23)o1 | inactive
c1coc(CNc2c3c(nc4ncnn24)CCCC3)c1 | inactive
CCOc1ccc(/C=N/O)cc1 | inactive
CCOc1ccc(CCNC(=O)c2cc3sc(Cl)cc3n2C)cc1OCC | inactive
CCN1CCN(C(=O)c2ccc(COc3ccc(Cl)cc3)o2)CC1 | inactive
Cc1nc(N)sc1Cc1ccc2c(c1)OCO2 | inactive
CCSc1cc(N2CCCC2)nc(-c2cccc(C)c2)n1 | inactive
O=C(CN1C(=O)c2ccccc2C1=O)N1CCN(c2ccccn2)CC1 | inactive
CCN(Cc1ccccc1)C(=O)CN1C(=S)NC(C)(C)CC1C (stereo not given) | inactive
Cc1cccc(NC(=O)c2cc(N3C(=O)CCC3=O)ccc2Cl)n1 | inactive
CC1CCN(S(=O)(=O)c2cccc(C(=O)N(C)C3CCS(=O)(=O)C3)c2)CC1 (stereo not given) | inactive
CN1CCN(S(=O)(=O)c2ccc(-c3ccccc3)cc2)CC1 | inactive
COCCCNc1ccnc2c(Cl)cccc12 | inactive
CC(C)c1ccc(NC(=O)Nc2cc3sccc3n2C)cc1 | inactive
COc1ccc(Cl)cc1C(=O)Nc1ccc(NC(=O)c2ccco2)cc1 | inactive
CSc1cccc(NC(=O)c2ccco2)c1 | inactive
CCC(C)C(NC(=O)OCc1ccccc1)C(=O)OCN1C(=O)c2ccccc2C1=O (stereo not given) | inactive
COC(=O)CCC(=O)Nc1ccc(OC)cc1 | inactive
COc1ccc(C(=O)Nc2cc(C)ccc2NC(=O)COc2ccccc2)cc1 | inactive
Cc1sc(NC(=O)c2ccco2)c(CN2CCN(c3ccc(F)cc3)CC2)c1C | inactive
CCOC(=O)c1c(C)[nH]c(C)c1C(=O)CSc1ncccn1 | inactive
COc1cc(OC)cc(C(=O)N[C@H](C(=O)OCC(=O)Nc2ccc(C(N)=O)cc2)C(C)C)c1 | inactive
Cc1ccc(-c2nnc(SCC(=O)N3CCCc4ccccc43)n2N)cc1 | inactive

SMILES | outcome
COC(=O)c1sccc1NC(=O)C1C2C=CC(O2)C1C(=O)O (stereo not given) | inactive
CN(C)c1nc(N)nc(Cn2ccnc2)n1 | inactive
O=C(Cc1cccs1)N(c1ccccc1)C1C=CS(=O)(=O)C1 (stereo not given) | inactive
CC(=O)N(Cc1ccc(Cl)cc1)c1cnccn1 | inactive
CC1(C)CC(=O)C=C(Nc2ccccc2NC(=O)c2cnccn2)C1 | inactive
CCn1cc(C(=O)NCCO)c(=O)c2cc(F)c(N3CCN(C)CC3)cc21 | inactive
COc1ccc(N2C(=O)C3CCCN3C2c2cccc(C)c2)cc1Cl (stereo not given) | inactive
Cc1ccc(C(=O)CSc2ncnc3sc4c(c23)CCCC4)cc1 | inactive
CSc1nnc2c3c4c(sc3nc(-n3nc(C)cc3C)n12)COC(C)(C)C4 | inactive
O=C(Nn1c(O)c(C=C2N=c3ccccc3=N2)sc1=S)c1ccc(Cl)cc1 | inactive
Cc1ccc(C)c(C(=O)NCc2ccncc2)c1 | inactive
COc1ccc(Br)cc1C(=O)NCc1cccnc1 | inactive
Cc1cc(=O)oc(C)c1C(=O)NCc1cccnc1 | inactive
S=C(NCc1cccnc1)Nc1cccc(Cl)c1 | inactive
Cc1ccc(NC(=S)NCc2cccnc2)cc1 | inactive
S=C(Nc1ccc(Cl)c(Cl)c1)N1CCOCC1 | inactive
C=CCSc1nnc(-c2ccc(Cl)cc2Cl)o1 | inactive
COc1c(N2CCN(C(=S)NC3CC4CCC3C4)C(C)C2)c(F)cc2c(=O)c(C(=O)O)cn(C3CC3)c12 (stereo not given) | inactive
COc1c(N2CCNC(C)C2)c(F)cc2c(=O)c(C(=O)O)cn(C3CC3)c12 (stereo not given) | inactive
CNC(=S)N1CCN(c2c(F)cc3c(=O)c(C(=O)O)cn(C4CC4)c3c2OC)CC1C (stereo not given) | inactive
COc1c(N2CCN(C(=S)Nc3ccc(F)cc3)C(C)C2)c(F)cc2c(=O)c(C(=O)O)cn(C3CC3)c12 (stereo not given) | inactive
CC(=O)Nc1c(C#N)c(C(C)(C)C)cn1C | inactive
COc1ccc(N(CC(=O)Nc2ccccc2SC)S(C)(=O)=O)cc1OC | inactive
COc1ccc(S(=O)(=O)N2Cc3ccccc3CC2C(=O)N2CCOCC2)cc1OC (stereo not given) | inactive
